{
  "source": "the supplement of paper PMC4166925",
  "note": "± gives the standard deviation of the averaged measurements. Over roughly 33,000 sequences, “E-score (dimensionless, -0.5 to 0.5)” has its median near -0.046; the highest 2% begin near 0.36. What follows is part of a selection rich in the highest values, with near analogues and random picks from the rest.",
  "data": [
    {"system": "T1, SpTbr T-box DNA-binding domain (GST fusion)", "T1 sequence": "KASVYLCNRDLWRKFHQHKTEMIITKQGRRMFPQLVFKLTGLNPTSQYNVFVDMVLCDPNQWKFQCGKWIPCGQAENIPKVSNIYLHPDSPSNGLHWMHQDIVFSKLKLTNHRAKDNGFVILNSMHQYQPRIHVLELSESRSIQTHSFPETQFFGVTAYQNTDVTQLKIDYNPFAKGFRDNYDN", "experiment": "PBM E-score of 8-mer (E-score (dimensionless, -0.5 to 0.5)); Tbr is Tbrain of the sea star Patiria miniata (Pm) or the sea urchin Strongylocentrotus purpuratus (Sp); higher = stronger binding preference", "details": "the construct has about 5 more residues each side", "outline": "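GST-fused Tbr T-box DNA-binding domains (the whole T-box plus about five flanking residues) were expressed in BL21 E. coli at 20 °C and purified by glutathione affinity chromatography. Universal Agilent oligonucleotide arrays were made double-stranded by primer extension, incubated with 200 nM protein in PBS (pH 7.5), then scanned and quantified. Every ungapped 8-mer was scored from probe intensities. The Universal PBM Analysis Suite gave each word an enrichment E-score, averaged over duplicate arrays.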", "values": [
      {"sequence": "GTATTGAC", "PBM E-score of 8-mer": "-0.0627 ± 0.015"},
      {"sequence": "CCCCTCCG", "PBM E-score of 8-mer": "0.119 ± 0.066"},
      {"sequence": "CGTAGCCA", "PBM E-score of 8-mer": "-0.196 ± 0.073"},
      {"sequence": "CCATACCG", "PBM E-score of 8-mer": "-0.115 ± 0.017"},
      {"sequence": "TAAGAACA", "PBM E-score of 8-mer": "-0.0304 ± 0.082"},
      {"sequence": "AATGTTAA", "PBM E-score of 8-mer": "-0.0502 ± 0.052"},
      {"sequence": "GTGTGATA", "PBM E-score of 8-mer": "0.459 ± 0.0047"},
      {"sequence": "ACACTCTC", "PBM E-score of 8-mer": "0.3695 ± 0.0036"},
      {"sequence": "GCAACACA", "PBM E-score of 8-mer": "0.267 ± 0.014"},
      {"sequence": "CCTTCACC", "PBM E-score of 8-mer": "0.14 ± 0.013"},
      {"sequence": "AAGTGTCG", "PBM E-score of 8-mer": 0.425},
      {"sequence": "CTCACCGA", "PBM E-score of 8-mer": "0.0544 ± 0.017"},
      {"sequence": "CTATGAGC", "PBM E-score of 8-mer": "-0.1 ± 0.02"},
      {"sequence": "GATTCACA", "PBM E-score of 8-mer": "0.392 ± 0.0093"},
      {"sequence": "AGAAGTGA", "PBM E-score of 8-mer": "0.289 ± 0.014"},
      {"sequence": "GATTCGCA", "PBM E-score of 8-mer": "0.327 ± 0.014"},
      {"sequence": "ATGTAGGG", "PBM E-score of 8-mer": "-0.355 ± 0.013"},
      {"sequence": "CCCAGAAA", "PBM E-score of 8-mer": "-0.216 ± 0.045"},
      {"sequence": "CCACACAA", "PBM E-score of 8-mer": "0.0877 ± 0.025"},
      {"sequence": "CCGGACGA", "PBM E-score of 8-mer": "-0.223 ± 0.017"},
      {"sequence": "CGCGCGAA", "PBM E-score of 8-mer": "0.408 ± 0.013"},
      {"sequence": "GCCAATCC", "PBM E-score of 8-mer": "-0.0232 ± 0.048"},
      {"sequence": "AGGTCGAC", "PBM E-score of 8-mer": "-0.00677 ± 0.036"},
      {"sequence": "CGAAAACG", "PBM E-score of 8-mer": "0.0298 ± 0.05"},
      {"sequence": "GTGTTAAC", "PBM E-score of 8-mer": "0.4543 ± 0.0026"},
      {"sequence": "AAAAGGTT", "PBM E-score of 8-mer": "-0.0952 ± 0.076"},
      {"sequence": "ATCGCACG", "PBM E-score of 8-mer": "0.345 ± 0.027"},
      {"sequence": "TCACCTGA", "PBM E-score of 8-mer": "0.3337 ± 0.0032"},
      {"sequence": "GAGTAAAC", "PBM E-score of 8-mer": "-0.0192 ± 0.019"},
      {"sequence": "TGACACCA", "PBM E-score of 8-mer": "0.419 ± 0.0076"},
      {"sequence": "CTCAAGGC", "PBM E-score of 8-mer": "-0.137 ± 0.013"},
      {"sequence": "CGTTCAAG", "PBM E-score of 8-mer": "-0.167 ± 0.0076"},
      {"sequence": "GAGGTGGC", "PBM E-score of 8-mer": "0.3855 ± 0.0037"},
      {"sequence": "GAGCCCCA", "PBM E-score of 8-mer": "-0.124 ± 0.065"},
      {"sequence": "CACCTCTC", "PBM E-score of 8-mer": "0.421 ± 0.022"},
      {"sequence": "GGATGGAC", "PBM E-score of 8-mer": "-0.203 ± 0.0084"},
      {"sequence": "ACGCGAAA", "PBM E-score of 8-mer": "0.138 ± 0.018"},
      {"sequence": "GAGTGAGA", "PBM E-score of 8-mer": "0.346 ± 0.023"},
      {"sequence": "GGGCGCTA", "PBM E-score of 8-mer": "0.314 ± 0.014"},
      {"sequence": "ACTGTTAA", "PBM E-score of 8-mer": "0.261 ± 0.036"},
      {"sequence": "ACGATCAC", "PBM E-score of 8-mer": "0.119 ± 0.031"},
      {"sequence": "AACACGAT", "PBM E-score of 8-mer": "0.291 ± 0.022"},
      {"sequence": "ATCCAGCC", "PBM E-score of 8-mer": "-0.0901 ± 0.0022"},
      {"sequence": "TACTTGGA", "PBM E-score of 8-mer": "-0.311 ± 0.035"},
      {"sequence": "GACAACAC", "PBM E-score of 8-mer": "0.385 ± 0.0048"},
      {"sequence": "CCTTCACA", "PBM E-score of 8-mer": "0.404 ± 0.0071"},
      {"sequence": "AAACCATC", "PBM E-score of 8-mer": "-0.0776 ± 0.02"},
      {"sequence": "ACTCACGG", "PBM E-score of 8-mer": "0.061 ± 0.057"},
      {"sequence": "GTTTGACA", "PBM E-score of 8-mer": "0.332 ± 0.036"},
      {"sequence": "GCTGTAAC", "PBM E-score of 8-mer": "-0.0609 ± 0.029"},
      {"sequence": "CTTACACA", "PBM E-score of 8-mer": "0.276 ± 0.035"},
      {"sequence": "AGCAAAAT", "PBM E-score of 8-mer": "-0.0958 ± 0.067"},
      {"sequence": "CGTGTTTA", "PBM E-score of 8-mer": "0.123 ± 0.047"},
      {"sequence": "GTTCGCGA", "PBM E-score of 8-mer": "0.389 ± 0.0052"},
      {"sequence": "AGGAAAAT", "PBM E-score of 8-mer": "-0.182 ± 0.018"},
      {"sequence": "CCTAACCG", "PBM E-score of 8-mer": "-0.163 ± 0.039"},
      {"sequence": "CCCATCAC", "PBM E-score of 8-mer": "0.189 ± 0.031"},
      {"sequence": "ACTCGCGA", "PBM E-score of 8-mer": "0.3822 ± 0.0018"},
      {"sequence": "CTTCTCAA", "PBM E-score of 8-mer": "0.0891 ± 0.045"},
      {"sequence": "AGTTCGCC", "PBM E-score of 8-mer": "0.0613 ± 0.039"},
      {"sequence": "GTTCATCA", "PBM E-score of 8-mer": "0.0211 ± 0.0087"},
      {"sequence": "ACGGTTAT", "PBM E-score of 8-mer": "0.0286 ± 0.041"},
      {"sequence": "CAGCTGCC", "PBM E-score of 8-mer": "-0.0128 ± 0.074"},
      {"sequence": "GGCCACAA", "PBM E-score of 8-mer": "0.0675 ± 0.11"},
      {"sequence": "CCGGTGTC", "PBM E-score of 8-mer": "0.18 ± 0.047"},
      {"sequence": "ATTCTCAA", "PBM E-score of 8-mer": "0.138 ± 0.062"},
      {"sequence": "GCACCTAC", "PBM E-score of 8-mer": "0.352 ± 0.025"},
      {"sequence": "AAATCGTT", "PBM E-score of 8-mer": "-0.0755 ± 0.038"},
      {"sequence": "CATTCGTA", "PBM E-score of 8-mer": "-0.0369 ± 0.038"},
      {"sequence": "CGCGTCAA", "PBM E-score of 8-mer": "0.313 ± 0.006"},
      {"sequence": "GCACGCCA", "PBM E-score of 8-mer": "0.0542 ± 0.013"},
      {"sequence": "TTGTGAAA", "PBM E-score of 8-mer": "0.361 ± 0.04"},
      {"sequence": "GCGACAAC", "PBM E-score of 8-mer": "0.369 ± 0.007"},
      {"sequence": "GTCGCGAA", "PBM E-score of 8-mer": "0.372 ± 0.025"},
      {"sequence": "AAGTTGGT", "PBM E-score of 8-mer": "-0.0114 ± 0.097"},
      {"sequence": "AGGGCGTG", "PBM E-score of 8-mer": "0.281 ± 0.01"},
      {"sequence": "ACGCTACG", "PBM E-score of 8-mer": "0.102 ± 0.023"},
      {"sequence": "AGCTGTGG", "PBM E-score of 8-mer": "0.129 ± 0.058"},
      {"sequence": "CGTCACAG", "PBM E-score of 8-mer": "0.232 ± 0.0032"},
      {"sequence": "GTTTCACA", "PBM E-score of 8-mer": "0.38 ± 0.012"},
      {"sequence": "AGTGAGAG", "PBM E-score of 8-mer": "0.3 ± 0.0092"},
      {"sequence": "ACGGTGTC", "PBM E-score of 8-mer": "0.271 ± 0.051"},
      {"sequence": "ATTCGCTA", "PBM E-score of 8-mer": "0.208 ± 0.024"},
      {"sequence": "CGAAAACC", "PBM E-score of 8-mer": "-0.297 ± 0.0092"},
      {"sequence": "CACCTCTG", "PBM E-score of 8-mer": "0.3929 ± 0.0014"},
      {"sequence": "ATCACTTG", "PBM E-score of 8-mer": "0.169 ± 0.064"},
      {"sequence": "GGGTGTAA", "PBM E-score of 8-mer": "0.386 ± 0.0076"},
      {"sequence": "GGCGACAC", "PBM E-score of 8-mer": "0.381 ± 0.0043"}
    ]}
  ]
}
